A short description of experiment [1]: qHTS assay to identify aromatase inhibitors - cell viability counter screen (AID 743084).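 Note: cells stimulated with testosterone during compound exposure; nearly all actives have a fitted effect of over 55% in size.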
For experiment [2], the target named is Aryl hydrocarbon receptor (Homo sapiens) (UniProt P35869). Kind of experiment: qHTS assay to identify small molecule that activate the aryl hydrocarbon receptor (AhR) signaling pathway (AID 743085).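 For activation: HG2L7.5c1 human HepG2 liver cells with stably integrated DRE-driven firefly reporter; series mostly up to about 70 µM.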 Note: nearly all actives have a fitted effect of over 15% in size. Note: potency is the fitted concentration of half-maximal effect. Put shortly:
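HepG2 cells stably carrying a 20-DRE firefly luciferase reporter (HG2L7.5c1) treated with compound for 24 hr at 37C. Luciferase read by ONE-Glo luminescence, with CellTiter-Fluor viability read first.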

The nature of experiment [3]: qHTS assay to identify small molecule that activate the aryl hydrocarbon receptor (AhR) signaling pathway - cell viability counter screen (AID 743086).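 Note: HepG2 liver cells carrying the AhR DRE luciferase reporter; series mostly up to about 70 µM; nearly all actives have a fitted effect of over 45% in size.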 In outline: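 HepG2-AhR-luc (HG2L7.5c1) cells, 4000/well, treated 24 h at 37 C with compound; viability measured as CellTiter-Fluor fluorescence after 30 min in the same wells as the luciferase read.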
The target in experiment [4] is Peroxisome proliferator-activated receptor gamma (Homo sapiens) (UniProt P37231). Kind of experiment: qHTS assay to identify small molecule agonists of the peroxisome proliferator-activated receptor gamma (PPARg) signaling pathway (AID 743094; active = well fitted activation curve with a large enough effect in the signal ratio in the repeat runs, not every such curve was filed as active; the % refers to the signal ratio). Put shortly:
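Agonism was assessed in a beta-lactamase reporter system, HEK293H cells with a stably integrated UAS-bla construct under PPARg control; the 17 h treatment at 37C preceded a 1 h room-temperature FRET substrate read.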
Background: Quantitative high-throughput screening tests each substance at several concentrations.

The target is the same in experiment [5]. Kind of experiment: qHTS assay to identify small molecule antagonists of the peroxisome proliferator-activated receptor gamma (PPARg) signaling pathway (AID 743191; calls by dose curve; note: series mostly up to about 63 µM; nearly all actives have a fitted effect of over 30% in size). Put shortly:
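GeneBLAzer PPARg UAS-bla HEK293H cells, 5 h post-plating, exposed to compounds 17 h at 37C. LiveBLAzer B/G FRET substrate added for 1 h at room temperature; beta-lactamase reporter read by fluorescence intensity.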

A short description of experiment [6]: qHTS assay to identify small molecule antagonists of the peroxisome proliferator-activated receptor gamma (PPARg) signaling pathway - cell viability counter screen (AID 743194). Note: nearly all actives have a fitted effect of over 55% in size. Put shortly:
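Cytotoxicity counter screen in PPARg-bla HEK293H cells, same wells as reporter assay. Compounds plus 50 nM rosiglitazone (final) for 17 h at 37 C, then viability read by CellTiter-Glo luminescence.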

Experiment [7] is described as follows: qHTS assay for small molecule agonists of the antioxidant response element (ARE) signaling pathway (AID 743202; active = well fitted activation curve with a large enough effect in the signal ratio in the repeat runs, not every such curve was filed as active; the % refers to the signal ratio). In outline: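 HepG2 ARE-bla cells; 16 h treatment at 37 C; FRET-based beta-lactamase fluorescence read after 2 h substrate incubation at room temperature.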
A short description of experiment [8]: qHTS assay for small molecule agonists of the antioxidant response element (ARE) signaling pathway - cell viability counter screen (AID 743203; calls by dose curve; note: nearly all actives have a fitted effect of over 55% in size). In outline:
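ATP content via CellTiter-Glo luminescence served as the viability measure. Cells: ARE-bla HepG2, 2,000 per well. Exposure: 16 hrs, 37C/5% CO2.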

Experiment [9] is described as follows: qHTS assay for small molecule activators of the heat shock response signaling pathway - cell viability counter screen (AID 743209). Note: nearly all actives have a fitted effect of over 50% in size. In outline:
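Compounds dissolved in DMSO were added to overnight-plated HSE-bla HeLa cells and left 5 h at 37 C. Cell viability was quantified by luminescence using CellTiter-Glo.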

The nature of experiment [10]: qHTS assay for small molecule activators of the heat shock response signaling pathway (AID 743210; active = well fitted activation curve with a large enough effect in the signal ratio in the repeat runs, with a control signal flat, not every such curve was filed as active; the % refers to the signal ratio;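 note: HeLa cells with beta-lactamase reporter driven by heat shock elements; series mostly up to about 63 µM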). In outline:
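Following overnight attachment, HSE-bla HeLa cells received test compounds for 5 h at 37 C; beta-lactamase activity was then detected via FRET substrate fluorescence.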

A short description of experiment [11]: qHTS assay to identify small molecule agonists of the peroxisome proliferator-activated receptor delta (PPARd) signaling pathway - cell viability counter screen (AID 743211). Note: nearly all actives have a fitted effect of over 55% in size. In outline: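 PPARd-bla HEK293H cells (3000/well) were pre-incubated 5 h at 37 C, then exposed to compound for 17 h at 37 C. After 2 h with LiveBLAzer substrate, CellTiter-Glo was added to the same wells; luminescence read after 30 min at room temperature.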

A short description of experiment [12]: qHTS assay to identify small molecule antagonists of the peroxisome proliferator-activated receptor delta (PPARd) signaling pathway - cell viability counter screen (AID 743213). Note: nearly all actives have a fitted effect of over 50% in size. Put shortly: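 In this counter screen, HEK293H cells carrying a UAS-beta-lactamase reporter are co-treated with test compounds and 300 nM L165041 (final) for 17 h at 37 C; cell viability is quantified by CellTiter-Glo luminescence.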

Experiment [13] is described as follows: qHTS assay to identify small molecule agonists of the farnesoid-X-receptor (FXR) signaling pathway - cell viability counter screen (AID 743218). Note: nearly all actives have a fitted effect of over 45% in size. In outline:
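Quantitative HTS counter screen measuring ATP-based viability via CellTiter-Glo luminescence in HEK 293T cells carrying a UAS-driven beta-lactamase reporter, after 16 h compound exposure at 37 C.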

Experiment [14] is described as follows: qHTS assay to identify small molecule antagonists of the farnesoid-X-receptor (FXR) signaling pathway - cell viability counter screen (AID 743221; active = well fitted cell-killing curve with a large enough effect in the repeat runs, not every such curve was filed as active; note: nearly all actives have a fitted effect of over 50% in size). Put shortly:
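GeneBLAzer FXR-UAS-bla HEK 293T cells, compound plus chenodeoxycholic acid (50 uM final), 16 h at 37 C. CellTiter-Glo added to the same wells after the beta-lactamase read; luminescence read after 30 min at room temperature as viability.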

In experiment [15] the target is Vitamin D3 receptor (Homo sapiens) (UniProt P11473). Nature of the experiment: qHTS assay to identify small molecule agonists of the vitamin D receptor (VDR) signaling pathway (AID 743222; calls by dose curve). In outline: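 Tox21 cell reporter format: VDR-bla line, 16 h compound exposure in 5% CO2 at 37C, then fluorescence intensity after 2 h with LiveBLAzer B/G FRET substrate.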
Experiment [16] has the same target. Kind of experiment: qHTS assay to identify small molecule antagonists of the vitamin D receptor (VDR) signaling pathway (AID 743223; active = well fitted inhibition curve with a large enough effect in the signal ratio in the repeat runs, not every such curve was filed as active; the % refers to the signal ratio). In outline:
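VDR-bla cells were treated with compound plus 3 nM final 1alpha,25-dihydroxyvitamin D3 for 16 h at 37C. Beta-lactamase reporter read by B/G FRET substrate fluorescence after 2 h at room temperature. qHTS format.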

Experiment [17] addresses Peroxisome proliferator-activated receptor delta (Homo sapiens) (UniProt Q03181). Kind of experiment: qHTS assay to identify small molecule agonists of the peroxisome proliferator-activated receptor delta (PPARd) signaling pathway (AID 743212; calls by dose curve). In outline:
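Tox21 library screened in GeneBLAzer PPARd UAS-bla HEK293H cells. After compound treatment at 37 C, a FRET-based beta-lactamase substrate was applied for 2 h and fluorescence recorded.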

In experiment [18] the target is Bile acid receptor (Homo sapiens) (UniProt Q96RI1). Kind of experiment: qHTS assay to identify small molecule antagonists of the farnesoid-X-receptor (FXR) signaling pathway (AID 743217; active = well fitted inhibition curve with a large enough effect in the signal ratio in the repeat runs, not every such curve was filed as active; the % refers to the signal ratio). Put shortly:
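Test compounds are pin-transferred onto FXR-bla HEK 293T cells, then chenodeoxycholic acid is added at 50 uM final. After 16 h at 37 °C, LiveBLAzer B/G substrate is applied for 2 h at room temperature and fluorescence read.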

For experiment [19] the target is unchanged. Nature of the experiment: qHTS assay to identify small molecule agonists of the farnesoid-X-receptor (FXR) signaling pathway (AID 743220; active = well fitted activation curve with a large enough effect in the signal ratio in the repeat runs, not every such curve was filed as active; the % refers to the signal ratio). Put shortly: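 FXR-UAS-bla HEK 293T cells carrying a UAS-driven beta-lactamase reporter were plated for 5 h at 37C/5% CO2, then exposed to DMSO-dissolved Tox21 10K compounds for 16 h at 37C. A LiveBLAzer B/G FRET substrate was loaded for 2 h at room temperature before fluorescence reading.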

For experiment [20], the target named is Peroxisome proliferator-activated receptor delta (Homo sapiens) (UniProt Q03181). Nature of the experiment: qHTS assay to identify small molecule antagonists of the peroxisome proliferator-activated receptor delta (PPARd) signaling pathway (AID 743215; active = well fitted inhibition curve with a large enough effect in the signal ratio in the repeat runs, not every such curve was filed as active; the % refers to the signal ratio;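 note: cells stimulated with agonist L165041 at 300 nM final during compound exposure; series mostly up to about 62 µM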). Put shortly:
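Here, a reporter line (HEK293H, beta-lactamase under a UAS) measures PPARd signaling. Compounds are tested against agonist L165041 at 300 nM final concentration over 17 h at 37 C, with fluorescence read after substrate.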

Results filed as inconclusive are left out. The source made the active and inactive calls. Unless noted, calls come from the whole dose curve; as a rule, active = well fitted curve in the direction sought with a large enough effect in the repeat runs; inconclusive = weak or mixed curves; inactive = no such curve, though single readings can be large; an effect the other way counts as inactive or inconclusive.

Sequence of Aryl hydrocarbon receptor (Homo sapiens) (P35869 whole entry, looked up): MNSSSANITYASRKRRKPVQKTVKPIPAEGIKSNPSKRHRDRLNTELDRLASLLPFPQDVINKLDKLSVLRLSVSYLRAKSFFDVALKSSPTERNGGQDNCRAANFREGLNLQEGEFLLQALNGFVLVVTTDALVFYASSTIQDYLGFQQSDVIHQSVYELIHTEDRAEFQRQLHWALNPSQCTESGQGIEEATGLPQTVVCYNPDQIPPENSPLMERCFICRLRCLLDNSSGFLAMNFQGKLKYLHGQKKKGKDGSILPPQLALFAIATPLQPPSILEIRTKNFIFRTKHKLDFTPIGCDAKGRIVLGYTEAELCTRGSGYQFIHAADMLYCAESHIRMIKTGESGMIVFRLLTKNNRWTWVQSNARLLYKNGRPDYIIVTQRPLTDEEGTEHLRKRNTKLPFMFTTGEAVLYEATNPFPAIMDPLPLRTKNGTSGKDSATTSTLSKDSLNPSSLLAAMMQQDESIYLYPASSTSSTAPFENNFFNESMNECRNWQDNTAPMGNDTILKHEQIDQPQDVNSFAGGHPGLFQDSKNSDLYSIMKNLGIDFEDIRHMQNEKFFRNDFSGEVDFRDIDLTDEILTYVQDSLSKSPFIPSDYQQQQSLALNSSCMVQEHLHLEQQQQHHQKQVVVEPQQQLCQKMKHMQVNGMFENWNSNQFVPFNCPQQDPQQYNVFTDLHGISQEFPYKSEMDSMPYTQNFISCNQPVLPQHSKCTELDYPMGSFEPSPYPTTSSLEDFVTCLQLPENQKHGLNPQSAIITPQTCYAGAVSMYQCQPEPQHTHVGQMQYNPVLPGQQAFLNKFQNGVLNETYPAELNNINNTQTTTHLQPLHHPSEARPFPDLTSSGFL
Sequence of Vitamin D3 receptor (Homo sapiens) (P11473 whole entry, looked up): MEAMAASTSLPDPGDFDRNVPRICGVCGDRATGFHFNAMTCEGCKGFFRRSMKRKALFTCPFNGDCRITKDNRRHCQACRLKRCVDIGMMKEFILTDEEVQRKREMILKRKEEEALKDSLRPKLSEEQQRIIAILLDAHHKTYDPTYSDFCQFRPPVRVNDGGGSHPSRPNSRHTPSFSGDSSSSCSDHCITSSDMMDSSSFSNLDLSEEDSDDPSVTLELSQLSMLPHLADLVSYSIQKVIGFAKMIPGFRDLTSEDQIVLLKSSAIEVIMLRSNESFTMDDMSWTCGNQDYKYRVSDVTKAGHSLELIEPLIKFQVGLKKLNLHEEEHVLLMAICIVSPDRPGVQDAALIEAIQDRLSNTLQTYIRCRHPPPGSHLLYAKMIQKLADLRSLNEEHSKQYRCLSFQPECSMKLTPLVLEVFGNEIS
Sequence of Peroxisome proliferator-activated receptor delta (Homo sapiens) (Q03181 whole entry, looked up): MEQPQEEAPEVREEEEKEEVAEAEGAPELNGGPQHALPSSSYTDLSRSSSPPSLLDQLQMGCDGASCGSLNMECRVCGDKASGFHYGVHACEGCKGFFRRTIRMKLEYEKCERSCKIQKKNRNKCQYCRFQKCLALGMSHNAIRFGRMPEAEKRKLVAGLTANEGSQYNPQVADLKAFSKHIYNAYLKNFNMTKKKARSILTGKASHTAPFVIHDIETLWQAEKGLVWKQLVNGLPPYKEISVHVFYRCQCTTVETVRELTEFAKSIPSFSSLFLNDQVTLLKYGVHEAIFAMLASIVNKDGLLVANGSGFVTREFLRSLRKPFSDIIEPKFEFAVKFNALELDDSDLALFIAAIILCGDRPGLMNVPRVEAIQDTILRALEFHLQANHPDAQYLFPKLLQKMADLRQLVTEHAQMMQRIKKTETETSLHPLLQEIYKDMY
Sequence of Peroxisome proliferator-activated receptor gamma (Homo sapiens) (P37231 whole entry, looked up): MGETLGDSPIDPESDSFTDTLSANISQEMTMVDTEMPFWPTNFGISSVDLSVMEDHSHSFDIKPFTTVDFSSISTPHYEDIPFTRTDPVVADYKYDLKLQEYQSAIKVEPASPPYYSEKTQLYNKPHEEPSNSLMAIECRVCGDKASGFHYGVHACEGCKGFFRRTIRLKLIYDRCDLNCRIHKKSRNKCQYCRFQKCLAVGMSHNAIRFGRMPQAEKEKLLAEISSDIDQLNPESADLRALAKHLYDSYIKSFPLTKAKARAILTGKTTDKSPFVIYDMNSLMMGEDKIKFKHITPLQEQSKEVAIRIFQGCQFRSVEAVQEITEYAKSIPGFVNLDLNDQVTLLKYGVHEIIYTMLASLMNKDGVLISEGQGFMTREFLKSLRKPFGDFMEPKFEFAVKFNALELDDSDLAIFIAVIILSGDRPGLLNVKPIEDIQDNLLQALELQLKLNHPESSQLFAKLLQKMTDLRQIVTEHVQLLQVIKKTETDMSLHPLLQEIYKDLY
Sequence of Bile acid receptor (Homo sapiens) (Q96RI1 whole entry, looked up): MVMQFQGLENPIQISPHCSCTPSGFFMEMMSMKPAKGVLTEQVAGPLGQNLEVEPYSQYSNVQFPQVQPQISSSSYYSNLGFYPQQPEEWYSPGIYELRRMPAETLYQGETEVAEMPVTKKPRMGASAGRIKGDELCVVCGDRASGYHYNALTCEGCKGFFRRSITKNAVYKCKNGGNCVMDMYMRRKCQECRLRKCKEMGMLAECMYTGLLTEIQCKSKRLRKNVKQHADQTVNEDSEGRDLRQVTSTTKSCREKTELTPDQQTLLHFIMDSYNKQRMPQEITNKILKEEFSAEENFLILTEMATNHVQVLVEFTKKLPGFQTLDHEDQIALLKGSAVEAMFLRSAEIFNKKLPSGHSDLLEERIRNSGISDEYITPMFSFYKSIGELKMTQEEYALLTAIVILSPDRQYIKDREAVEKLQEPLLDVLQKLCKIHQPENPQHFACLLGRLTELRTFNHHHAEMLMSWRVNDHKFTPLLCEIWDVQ

Turning to `CC(=O)NO`, the Potency entry in [1], in experiment [2], in [3], in experiment [4], in experiment [5] and in [6] was “inactive” throughout. Besides, the Potency entry in [7], in [8], in experiment [9], in experiment [10], in experiment [11] and in experiment [12] was “inactive” each time. In addition, the Potency entry in experiment [13], in experiment [14] and in [15] was “inactive” each time. Moreover, the compound was called inactive in experiment [16].
As for `CCCCCCCCCCCCN1CCCCCC1=O`, the Potency entry in [1], in experiment [2], in [3], in [4], in experiment [5] and in experiment [6] was “inactive” throughout. For the same compound, the Potency result in experiment [8], in experiment [11], in experiment [17], in experiment [12], in [18] and in [13] was “inactive” in each case. Further, the Potency result in [19] and in [15] was “inactive” in each case.
Turning to `NC(=O)C(c1ccccc1)(c1ccccc1)[C@@H]1CCN(CCc2ccc3c(c2)CCO3)C1`, the Potency result in [1], in experiment [2], in [3], in [4], in experiment [5] and in [6] was “inactive” throughout. For the same compound, the Potency entry in experiment [8], in [9], in [10], in experiment [11], in experiment [18] and in experiment [14] was “inactive” throughout. In experiment [15], the Potency entry is “inactive”.
Turning to `CC(C)(C)Cl`, the Potency result in experiment [1], in [2], in [3], in experiment [4], in experiment [5] and in [6] was “inactive” throughout. Further, the Potency entry in experiment [7], in [8], in experiment [9], in experiment [10], in experiment [12] and in experiment [18] was “inactive” throughout. The Potency result in experiment [13], in experiment [19], in [14] and in experiment [15] was “inactive” each time. Also, the call in experiment [16] was inactive.
`CN(C)CCN(Cc1ccccc1)c1ccccn1`: the Potency entry in experiment [1], in experiment [2], in experiment [3], in experiment [4], in [5] and in experiment [6] was “inactive” each time. Moreover, the Potency result in [7], in experiment [8], in [9], in experiment [10], in experiment [17] and in [12] was “inactive” each time. The Potency entry in experiment [20], in experiment [14] and in experiment [15] was “inactive” throughout. Moreover, in experiment [16], the compound was called inactive.
Take `COc1cc(Cl)c(OC)cc1N`: the Potency entry in [1], in experiment [3], in [4], in [5], in experiment [6] and in experiment [8] was “inactive” in each case. Besides, the Potency entry in experiment [9], in experiment [10], in [17], in [12], in experiment [20] and in experiment [18] was “inactive” in each case. Moreover, the Potency result in experiment [13], in experiment [19], in experiment [14] and in experiment [15] was “inactive” in each case. Besides, the Potency in experiment [2] is 30.6 µM (active).
`O=[N+]([O-])c1cccc(S(=O)(=O)O)c1`: the Potency entry in experiment [1], in [2], in experiment [3], in experiment [4], in experiment [5] and in experiment [6] was “inactive” each time. The Potency result in experiment [8], in experiment [9], in experiment [10], in experiment [11], in [17] and in [12] was “inactive” in each case. Also, the Potency result in experiment [20], in experiment [14] and in experiment [15] was “inactive” throughout.
With `CC(C)(COC(=O)c1ccccc1)COC(=O)c1ccccc1`, the Potency entry in experiment [1], in experiment [2], in experiment [3], in [4], in experiment [5] and in experiment [6] was “inactive” each time. For the same compound, the Potency result in experiment [7], in experiment [8], in experiment [9], in experiment [10], in experiment [11] and in experiment [17] was “inactive” each time. Moreover, the Potency result in experiment [12], in experiment [20], in experiment [14] and in experiment [15] was “inactive” throughout.

These data come from PubChem BioAssay (Tox21).
